Structures are written as SMILES. Several values for one entry are separate records, joined by “and”; a condition that tells them apart may be missing. Identical values can stand only once. Activity calls are given as the source filed them.

Assay [1] can be described thus: binders of probe aFSTL3 on microarray, primary screen, stem cell growth factor project, biochemical, small-molecule microarray, fluorescence 635/667 (AID 1064).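 Further: measures binding of the biotinylated anti-FSTL3 antibody to printed compounds.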 To be noted: higher = more signal.
The nature of assay [2]: binders from COS7 lysate, DM2A8 probe, primary screen, torsin A project, cell lysate, small-molecule microarray, fluorescence 635/667 (AID 1065). To be noted: higher = more signal, COS7 lysate expressing mutant human TOR1A.
Assay [3] is described as follows: binders of probe aFGF2 on microarray, primary screen, stem cell growth factor project, biochemical, small-molecule microarray, fluorescence 635/667 (AID 1067).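 Further: measures binding of biotinylated aFGF2 protein to printed compounds on slides; z-score merges feature fluorescence and signal-to-noise across triplicate slides.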 To be noted: higher = more signal.
Assay [4] is described as follows: binders of probe aFGF10 on microarray, primary screen, stem cell growth factor project, biochemical, small-molecule microarray, fluorescence 635/667 (AID 1071).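 Further: score merges 667 nm spot intensity and signal to noise from triplicate slides.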 To be noted: higher = more signal.
In assay [5] the target is Neurogenic locus notch homolog protein 2 (Homo sapiens) (UniProt Q04721). The assay can be described thus: Notch2 binders on small-molecule microarrays, primary screen, biochemical, small-molecule microarray, 635 nm fluorescence, stem cell growth factors (AID 1073). To be noted: Notch2 binding, higher = more signal.
Assay [6] concerns the target Pro-neuregulin-1, membrane-bound isoform (Homo sapiens) (UniProt Q02297). The assay can be described thus: NRG1 binders on small-molecule microarrays, primary screen, psychiatric disease protein project, biochemical, small-molecule microarray, fluorescence 635/667 (AID 1075).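 Further: score combines 667 nm spot fluorescence with signal to noise.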 To be noted: NRG1 binding, 635 nm fluorescence, higher = more signal.
In assay [7] the test system is Neuregulin-1 EGF-like domain. Put plainly: binders of neuregulin-1 EGF-like domain, primary screen, biochemical, small-molecule microarray, 635 nm fluorescence (AID 1081).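 Further: binding of the protein to compounds printed on small-molecule microarray slides.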 To be noted: small-molecule microarray binding, higher = more signal.
Assay [8] can be described thus: FRG1 promoter luciferase signal modulators, primary screen, FRG1 inhibition for FSHD, cell-based, C2C12 myotubes, firefly/Renilla luciferase, luminescence (AID 1084). To be noted: higher = more signal, called active from +8 up or from −8 down.
The nature of assay [9]: binders of probe aFST on microarray, primary screen, stem cell growth factor project, biochemical, small-molecule microarray, fluorescence 635/667 (AID 1086).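 Further: score merges 667 nm fluorescence with signal-to-noise of each printed compound spot.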 To be noted: higher = more signal.
Assay [10] is described as follows: binders of probe aHhip on microarray, primary screen, stem cell growth factor project, biochemical, small-molecule microarray, fluorescence 635/667 (AID 1087).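 Further: score merges spot fluorescence at 667nm with spot signal to noise ratio.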 To be noted: higher = more signal.
Assay [11] deals with PRMT1 (protein arginine N-methyltransferase 1). Put plainly: PRMT1 binders on small-molecule microarrays, primary screen, biochemical, small-molecule microarray, 635 nm fluorescence (AID 1088).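 Further: binding of Prmt1 protein to compounds spotted on small-molecule microarray slides.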 To be noted: small-molecule microarray binding, higher = more signal.
A short description of assay [12]: yeast growth modulation, basal conditions, primary screen, YJM789 clinical isolate, OD600, 24 h (AID 1089).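 Further: growth of clinical yeast isolate S. cerevisiae YJM 789 seeded 1000 cells per well; test concentration not given here.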 To be noted: S. cerevisiae YJM789 growth, higher = more signal, called active from +8 up or from −8 down.
The nature of assay [13]: fission yeast growth modulation, primary screen, strain 972, OD600, 24 h, no modulator (AID 1090).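 Further: basal condition with compound alone and no growth modifier present; test concentration not given here.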 To be noted: S. pombe 972 growth, higher = more signal, called active from +8 up or from −8 down.
Assay [14] is described as follows: S. cerevisiae growth modulation with rapamycin, primary screen, strain BY4716, OD600, 96 h (AID 1091). Further: test concentration not given here. To be noted: higher = more signal, called active from +8 up or from −8 down.
For assay [15], the target named is Torsin-1A-interacting protein 2 (Homo sapiens) (UniProt Q8NFQ8). Put plainly: LULL1 binders on small-molecule microarray, primary screen, cell lysate, human LULL1 lysate, 635/667 nm fluorescence (AID 1092).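 Further: probe is lysate of COS7 cells overexpressing human LULL1; score merges per-feature 667 nm fluorescence with signal-to-noise.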 To be noted: hLULL1 lysate binding, 635 nm fluorescence, higher = more signal.
Chain of Torsin-1A-interacting protein 2 (Homo sapiens) (Q8NFQ8 whole entry, looked up): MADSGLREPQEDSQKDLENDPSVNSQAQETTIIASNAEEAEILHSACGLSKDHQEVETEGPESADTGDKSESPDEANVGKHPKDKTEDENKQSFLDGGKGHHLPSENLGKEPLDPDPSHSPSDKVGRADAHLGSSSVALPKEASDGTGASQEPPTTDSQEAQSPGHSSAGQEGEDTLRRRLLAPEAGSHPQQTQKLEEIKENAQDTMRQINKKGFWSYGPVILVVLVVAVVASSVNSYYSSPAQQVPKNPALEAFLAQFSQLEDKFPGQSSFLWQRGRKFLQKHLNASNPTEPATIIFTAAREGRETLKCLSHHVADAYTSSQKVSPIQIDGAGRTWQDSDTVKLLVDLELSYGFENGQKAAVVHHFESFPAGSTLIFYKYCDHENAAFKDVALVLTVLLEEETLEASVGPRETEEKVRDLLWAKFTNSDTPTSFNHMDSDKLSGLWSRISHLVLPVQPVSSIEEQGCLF
Assay [16] in a line: E. coli growth modulation, two-sided OD650, primary screen, E. coli filamentation project, strain DRC41, 24 h (AID 1093).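 Further: MC1000 strain lacking acrAB efflux and sulA so SOS filamentation is blocked; test concentration not given here.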 To be noted: OD650, 24 h, higher = more signal, called active from +8 up or from −8 down.
The nature of assay [17]: small-molecule microarray binders of probe aLefty2, primary screen, biochemical, biotinylated probe, 635/667 nm fluorescence (AID 1094).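 Further: score merges spot fluorescence near 667 nm with spot signal-to-noise ratio.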 To be noted: higher = more signal.
Assay [18] relates to Noggin (protein binding on small-molecule microarray). Put plainly: Noggin binders on small-molecule microarray, primary screen, biochemical, 635/667 nm fluorescence (AID 1095).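 Further: score merges 667 nm feature fluorescence with signal to noise over triplicate slides.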 To be noted: 635 nm fluorescence, higher = more signal.
Assay [19] has as its target Neurogenic locus notch homolog protein 3 (Homo sapiens) (UniProt Q9UM47). Put plainly: NOTCH3 binders on small-molecule microarray, primary screen, biochemical, 635/667 nm fluorescence (AID 1096). To be noted: NOTCH3 binding, 635 nm fluorescence, higher = more signal.
Assay [20] in a line: small-molecule microarray binders of probe aEGFR, primary screen, biochemical, biotinylated probe, 635/667 nm fluorescence (AID 1097).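 Further: probe is a biotinylated anti-EGFR antibody binding compounds printed on slides; score combines fluorescence near 667 nm and signal to noise of each spot.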 To be noted: higher = more signal.

Chain of Neurogenic locus notch homolog protein 3 (Homo sapiens) (Q9UM47 whole entry, looked up): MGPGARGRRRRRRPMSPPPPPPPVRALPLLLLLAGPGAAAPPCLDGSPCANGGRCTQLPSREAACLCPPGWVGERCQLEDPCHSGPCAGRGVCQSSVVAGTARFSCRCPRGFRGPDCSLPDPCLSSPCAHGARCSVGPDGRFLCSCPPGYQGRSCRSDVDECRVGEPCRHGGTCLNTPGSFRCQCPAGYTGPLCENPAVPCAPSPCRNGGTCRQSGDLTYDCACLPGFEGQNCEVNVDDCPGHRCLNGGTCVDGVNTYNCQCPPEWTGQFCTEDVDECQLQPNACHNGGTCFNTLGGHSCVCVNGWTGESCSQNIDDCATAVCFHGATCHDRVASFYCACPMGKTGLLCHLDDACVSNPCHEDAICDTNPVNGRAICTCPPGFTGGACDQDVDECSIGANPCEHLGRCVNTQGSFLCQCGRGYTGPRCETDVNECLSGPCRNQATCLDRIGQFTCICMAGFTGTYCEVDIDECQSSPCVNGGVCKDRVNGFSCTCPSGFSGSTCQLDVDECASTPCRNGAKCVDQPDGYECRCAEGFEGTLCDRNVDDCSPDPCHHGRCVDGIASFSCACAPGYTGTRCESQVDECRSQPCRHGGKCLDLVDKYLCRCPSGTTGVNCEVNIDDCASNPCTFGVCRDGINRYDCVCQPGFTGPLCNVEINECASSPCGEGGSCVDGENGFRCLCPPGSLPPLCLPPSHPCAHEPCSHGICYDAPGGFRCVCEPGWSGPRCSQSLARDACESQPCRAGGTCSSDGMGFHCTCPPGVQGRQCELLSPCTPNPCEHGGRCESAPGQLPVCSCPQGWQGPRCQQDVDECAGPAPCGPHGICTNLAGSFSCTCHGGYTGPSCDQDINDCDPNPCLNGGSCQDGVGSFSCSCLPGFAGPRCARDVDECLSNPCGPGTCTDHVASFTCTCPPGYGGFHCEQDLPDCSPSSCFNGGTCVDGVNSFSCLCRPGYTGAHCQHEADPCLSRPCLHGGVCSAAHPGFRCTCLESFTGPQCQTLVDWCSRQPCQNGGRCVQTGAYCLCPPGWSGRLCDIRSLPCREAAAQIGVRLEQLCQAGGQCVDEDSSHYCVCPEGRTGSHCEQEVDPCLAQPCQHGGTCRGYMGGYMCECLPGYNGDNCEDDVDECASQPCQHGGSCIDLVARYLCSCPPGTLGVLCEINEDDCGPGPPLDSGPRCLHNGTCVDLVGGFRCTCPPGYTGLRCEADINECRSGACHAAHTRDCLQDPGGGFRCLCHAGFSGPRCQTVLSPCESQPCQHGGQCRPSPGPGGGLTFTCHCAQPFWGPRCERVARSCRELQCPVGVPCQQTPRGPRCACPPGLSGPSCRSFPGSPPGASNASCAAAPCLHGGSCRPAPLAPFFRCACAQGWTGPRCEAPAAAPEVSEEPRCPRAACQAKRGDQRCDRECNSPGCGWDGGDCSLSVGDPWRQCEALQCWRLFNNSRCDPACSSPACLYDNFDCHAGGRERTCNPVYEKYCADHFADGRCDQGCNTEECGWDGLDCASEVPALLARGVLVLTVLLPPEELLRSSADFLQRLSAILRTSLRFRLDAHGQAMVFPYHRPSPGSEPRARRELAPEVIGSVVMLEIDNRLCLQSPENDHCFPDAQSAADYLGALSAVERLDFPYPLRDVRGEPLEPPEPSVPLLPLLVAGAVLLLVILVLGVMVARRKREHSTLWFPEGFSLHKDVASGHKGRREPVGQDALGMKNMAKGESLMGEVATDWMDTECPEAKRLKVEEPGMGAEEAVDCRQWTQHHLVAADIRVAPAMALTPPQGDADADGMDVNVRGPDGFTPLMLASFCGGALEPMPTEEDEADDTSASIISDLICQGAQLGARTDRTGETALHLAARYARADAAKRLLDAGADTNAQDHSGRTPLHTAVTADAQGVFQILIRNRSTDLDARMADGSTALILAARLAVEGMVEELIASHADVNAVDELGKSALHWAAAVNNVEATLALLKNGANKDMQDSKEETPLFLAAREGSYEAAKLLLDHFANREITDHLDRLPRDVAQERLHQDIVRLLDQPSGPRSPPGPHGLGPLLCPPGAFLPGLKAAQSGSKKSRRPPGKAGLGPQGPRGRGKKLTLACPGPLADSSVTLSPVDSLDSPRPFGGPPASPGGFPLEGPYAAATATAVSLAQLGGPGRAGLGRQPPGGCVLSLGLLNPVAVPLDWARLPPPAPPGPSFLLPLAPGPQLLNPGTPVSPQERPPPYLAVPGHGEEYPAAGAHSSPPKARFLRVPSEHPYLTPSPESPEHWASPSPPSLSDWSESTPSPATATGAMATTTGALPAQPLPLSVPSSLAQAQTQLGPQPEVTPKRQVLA
Chain of Pro-neuregulin-1, membrane-bound isoform (Homo sapiens) (Q02297 whole entry, looked up, the tested form may be a part, canonical isoform): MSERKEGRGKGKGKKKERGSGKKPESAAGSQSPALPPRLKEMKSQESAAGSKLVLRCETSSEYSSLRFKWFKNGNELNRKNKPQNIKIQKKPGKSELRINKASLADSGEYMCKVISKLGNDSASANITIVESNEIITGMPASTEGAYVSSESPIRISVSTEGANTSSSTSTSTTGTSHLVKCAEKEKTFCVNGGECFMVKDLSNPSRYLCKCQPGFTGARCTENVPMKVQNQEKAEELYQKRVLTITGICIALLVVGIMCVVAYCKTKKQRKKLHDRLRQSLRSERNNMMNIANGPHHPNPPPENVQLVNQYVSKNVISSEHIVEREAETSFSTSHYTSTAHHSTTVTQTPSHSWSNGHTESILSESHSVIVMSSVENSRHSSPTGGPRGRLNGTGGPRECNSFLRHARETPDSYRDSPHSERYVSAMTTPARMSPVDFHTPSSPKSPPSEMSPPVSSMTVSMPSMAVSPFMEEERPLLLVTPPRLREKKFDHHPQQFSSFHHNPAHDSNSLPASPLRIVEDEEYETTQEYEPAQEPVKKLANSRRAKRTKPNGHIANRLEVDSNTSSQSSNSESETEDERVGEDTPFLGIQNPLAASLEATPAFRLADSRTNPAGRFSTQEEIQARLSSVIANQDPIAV

For the compound `C=CC[C@@H](O)c1ccc(O)c(F)c1`, the composite z-score in assay [1] was 1.77 and 0.459; in assay [2] it was 0.897 and -0.727; in assay [3] it was -0.0695 and -0.194; in [4] it was -0.03 and -1.69; in [5] it was -1.42 and -2.14; in assay [6], -0.627 and -0.0657. Besides, the composite z-score is 0.684 and 0.704 in assay [7]; -0.922 and -0.799 in assay [9]; -0.132 and 0.0392 in [10]; -0.508 and -0.514 in [11]; -0.471 and -1.19 in assay [15]; -0.0329 and -0.0221 in assay [17]. Besides, the composite z-score is -2.36 and -0.702 in assay [18]; -1.4 and -0.883 in assay [19]; -0.384 and -0.381 in assay [20]. Besides, the z-score in [8] was 0.572 (inactive) and -1.4 (inactive); in [12] it was 0.442 (inactive) and -0.907 (inactive); in assay [13], -0.6 (inactive) and -1.52 (inactive); in assay [14], -0.389 (inactive) and -1.67 (inactive); in assay [16], 0.336 (inactive) and 1.94 (inactive).

`COc1ccc(O[C@H]2C=C[C@@H](c3ccccc3)O[C@@H]2COC(=O)CCC(C)=NO[C@H](C)c2cn([C@H](CO)Cc3ccccc3)nn2)cc1`: the composite z-score in assay [1] is -0.647 and -0.694; in [2], 0.535 and 0.365; in assay [3] it was -0.0682 and -0.171; in assay [4], 0.241 and 0.038; in assay [5], 0.203 and 0.35; in assay [6], 0.338 and 0.692. Further, the composite z-score in assay [7] was -0.0177 and 0.384; in assay [9], 0.0869 and -0.364; in assay [10], -0.0196 and 0.201; in assay [11], 0.88 and 0.299; in assay [15], 0.026 and 0.303; in assay [17] it was -0.353 and -0.312. Moreover, the composite z-score in assay [18] is 0.393 and 0.795; in assay [19] it was 0.155 and 0.167; in [20] it was 0.257 and -0.336. In addition, the z-score in [8] was 1.61 (inactive) and 1.46 (inactive); in assay [12], 0.479 (inactive) and 0.555 (inactive); in assay [13], 0.52 (inactive) and 0.0557 (inactive); in assay [14] it was 0.616 (inactive) and 1.32 (inactive); in assay [16], 0.204 (inactive) and 0.524 (inactive).

Take `CCOC(=O)C[C@H]1[C@H](OC(=O)c2ccccc2-c2ccccc2)[C@@H](NC(=O)Cc2ccc(OC)cc2)c2cc(OCCCO)ccc2N1C(=O)c1ccc2ccccc2n1`: the composite z-score in [1] is -0.21 and 0.27; in assay [2], 0.266 and 0.395; in assay [3], -0.0781 and 0.16; in assay [4], 0.27 and 0.319; in assay [5] it was 0.305 and 0.361; in [6], 0.147 and 0.653. For the same compound, the composite z-score in assay [7] was -0.529 and 0.0101; in [9] it was 0.442 and 0.575; in assay [10], -0.0645 and -0.0672; in assay [11], -0.557 and 0.587; in assay [15] it was 0.347 and 0.379; in assay [17], -0.0953 and 0.0397. For the same compound, the composite z-score in [18] is 0.248 and 0.329; in assay [19] it was 0.0452 and 0.418; in assay [20] it was -0.0107 and 0.182. For the same compound, the z-score in assay [8] is -0.0725 (inactive) and 0.266 (inactive); in [12], -0.321 (inactive) and -0.249 (inactive); in [13] it was -0.0002 (inactive) and -0.478 (inactive); in [14], -0.411 (inactive) and 0.456 (inactive); in [16] it was 2.43 (inactive) and 1.41 (inactive).

On to `C=CCN(Cc1ccccc1)C(=O)C(c1cccs1)N(C(=O)/C=C\C(=O)O)c1ccc(CCO)cc1` (stereo not given), for which the composite z-score in assay [1] is 1.05 and 0.697; in assay [2], -1.89 and -1.8; in assay [3], -0.175 and -0.232; in [4] it was -1.05 and -0.73; in assay [5], -1.36 and -1.96; in assay [6] it was -0.789 and -0.264. The composite z-score is 1.25 and 1.43 in assay [7]; -0.966 and -0.865 in [9]; -0.369 and 0.205 in assay [10]; -0.0611 and -0.636 in assay [11]; 3.59 and 1.9 in [15]; -0.0927 and -0.205 in assay [17]. Also, the composite z-score was -2.05 and -1.63 in [18]; -1.46 and -0.922 in assay [19]; -0.239 and -0.321 in assay [20]. The z-score in assay [8] was 0.0388 (inactive) and -0.725 (inactive); in [12], -0.0499 (inactive) and -0.0798 (inactive); in [13], -0.0594 (inactive) and 0.33 (inactive); in assay [14], -0.184 (inactive) and 0.0995 (inactive); in assay [16], 0.478 (inactive) and -0.0137 (inactive).

The values above are taken from PubChem BioAssay.
